# Source: the supplement of paper PMC10849652
# Targets with a hit are over-represented here; the source holds about 7,900 in all. About 0.6% of all pairs of compound and target were hits.
# Compound: O=C1NC(=O)C(c2cnc3ccccn23)=C1c1cn2c3c(cc(F)cc13)CN(C(=O)N1CCCCC1)CC2
# Assay: log2 fold change, soluble protein after heating vs DMSO (PISA); higher = thermal stabilisation; K562 cells, 10 uM, 30 min; active = over 0.2 and 3.5 SD of the protein, either way, in both replicates (recomputed)
# How it was run: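 K562 cells at 2×10^6 cells/mL were given 10 μM compound for 30 min. Aliquots then went through 3 min of heating across 48°C-58°C, were pooled, and were extracted in PBS with 0.5% NP-40 at 4°C, and the supernatant after 21,000xg for 90 min was quantified by TMTpro 16plex LC-MS/MS with channel sums equalised. Thermal stability relative to control samples, from duplicates, is given as log2 fold change.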
# Sequence of UniProt Q9H4I9 (Q9H4I9 whole entry, looked up): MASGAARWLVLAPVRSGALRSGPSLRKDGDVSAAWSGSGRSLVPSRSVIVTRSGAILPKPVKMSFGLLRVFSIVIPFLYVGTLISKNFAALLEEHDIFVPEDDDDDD
# Sequence of UniProt O75663 (O75663 whole entry, looked up): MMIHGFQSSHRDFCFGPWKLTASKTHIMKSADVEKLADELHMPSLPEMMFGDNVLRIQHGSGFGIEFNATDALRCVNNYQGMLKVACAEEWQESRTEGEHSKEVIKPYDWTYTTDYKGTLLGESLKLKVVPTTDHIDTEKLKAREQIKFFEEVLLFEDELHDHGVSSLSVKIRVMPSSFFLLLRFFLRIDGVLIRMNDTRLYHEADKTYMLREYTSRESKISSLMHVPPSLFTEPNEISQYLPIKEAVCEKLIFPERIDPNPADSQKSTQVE
# Sequence of UniProt P12235 (P12235 whole entry, looked up): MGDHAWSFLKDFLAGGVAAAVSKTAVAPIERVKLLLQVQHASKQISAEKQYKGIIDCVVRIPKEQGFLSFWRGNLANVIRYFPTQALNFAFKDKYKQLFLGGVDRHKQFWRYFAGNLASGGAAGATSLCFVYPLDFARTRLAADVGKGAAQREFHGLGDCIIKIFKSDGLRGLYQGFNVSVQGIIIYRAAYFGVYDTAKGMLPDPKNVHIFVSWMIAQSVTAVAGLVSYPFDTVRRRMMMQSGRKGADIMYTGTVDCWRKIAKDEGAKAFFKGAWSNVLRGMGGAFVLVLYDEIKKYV
# Sequence of UniProt Q05519 (Q05519 whole entry, looked up): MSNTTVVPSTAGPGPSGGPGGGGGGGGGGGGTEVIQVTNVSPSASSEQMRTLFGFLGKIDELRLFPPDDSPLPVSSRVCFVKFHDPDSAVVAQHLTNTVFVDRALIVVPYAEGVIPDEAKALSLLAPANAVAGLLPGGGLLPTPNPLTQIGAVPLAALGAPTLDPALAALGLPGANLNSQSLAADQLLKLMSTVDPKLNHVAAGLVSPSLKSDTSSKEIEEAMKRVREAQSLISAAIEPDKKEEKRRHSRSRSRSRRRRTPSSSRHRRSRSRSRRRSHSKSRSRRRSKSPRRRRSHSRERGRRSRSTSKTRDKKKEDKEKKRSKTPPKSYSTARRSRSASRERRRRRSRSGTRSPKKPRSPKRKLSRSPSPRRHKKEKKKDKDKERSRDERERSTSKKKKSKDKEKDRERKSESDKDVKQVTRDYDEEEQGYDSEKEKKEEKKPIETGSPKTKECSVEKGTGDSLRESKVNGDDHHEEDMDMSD
# Sequence of UniProt Q92797 (Q92797 whole entry, looked up): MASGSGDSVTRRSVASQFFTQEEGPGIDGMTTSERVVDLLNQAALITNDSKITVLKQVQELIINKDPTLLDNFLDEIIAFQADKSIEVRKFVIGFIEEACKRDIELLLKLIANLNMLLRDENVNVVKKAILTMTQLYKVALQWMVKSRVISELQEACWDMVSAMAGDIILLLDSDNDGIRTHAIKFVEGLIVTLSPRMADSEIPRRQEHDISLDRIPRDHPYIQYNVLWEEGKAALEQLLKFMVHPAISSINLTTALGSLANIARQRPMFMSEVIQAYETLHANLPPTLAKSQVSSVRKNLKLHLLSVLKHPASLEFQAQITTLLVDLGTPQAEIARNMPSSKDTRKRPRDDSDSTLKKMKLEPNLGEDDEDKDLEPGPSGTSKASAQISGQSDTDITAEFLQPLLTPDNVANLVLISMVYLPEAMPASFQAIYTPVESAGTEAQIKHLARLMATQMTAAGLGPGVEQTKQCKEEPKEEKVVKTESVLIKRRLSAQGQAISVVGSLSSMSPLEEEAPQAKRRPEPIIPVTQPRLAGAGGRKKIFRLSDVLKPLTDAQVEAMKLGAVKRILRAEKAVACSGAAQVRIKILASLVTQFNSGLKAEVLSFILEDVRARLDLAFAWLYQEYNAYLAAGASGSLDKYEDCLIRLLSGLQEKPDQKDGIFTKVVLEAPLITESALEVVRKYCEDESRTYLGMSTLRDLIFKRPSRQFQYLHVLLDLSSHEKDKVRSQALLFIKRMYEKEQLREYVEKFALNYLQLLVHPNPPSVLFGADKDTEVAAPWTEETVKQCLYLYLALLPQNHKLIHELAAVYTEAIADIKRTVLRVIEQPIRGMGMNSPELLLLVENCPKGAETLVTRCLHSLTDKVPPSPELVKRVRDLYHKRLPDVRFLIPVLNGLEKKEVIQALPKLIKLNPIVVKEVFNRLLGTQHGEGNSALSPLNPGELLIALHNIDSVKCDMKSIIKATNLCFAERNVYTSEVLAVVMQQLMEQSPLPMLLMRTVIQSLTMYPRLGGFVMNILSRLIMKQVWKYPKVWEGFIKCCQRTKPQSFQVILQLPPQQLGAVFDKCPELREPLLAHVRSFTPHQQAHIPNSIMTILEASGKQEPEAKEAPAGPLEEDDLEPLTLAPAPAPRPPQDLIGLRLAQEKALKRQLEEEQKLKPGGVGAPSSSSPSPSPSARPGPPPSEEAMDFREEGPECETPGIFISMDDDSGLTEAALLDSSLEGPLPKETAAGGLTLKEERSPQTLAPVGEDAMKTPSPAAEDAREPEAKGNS
# Sequence of UniProt Q92581 (Q92581 whole entry, looked up): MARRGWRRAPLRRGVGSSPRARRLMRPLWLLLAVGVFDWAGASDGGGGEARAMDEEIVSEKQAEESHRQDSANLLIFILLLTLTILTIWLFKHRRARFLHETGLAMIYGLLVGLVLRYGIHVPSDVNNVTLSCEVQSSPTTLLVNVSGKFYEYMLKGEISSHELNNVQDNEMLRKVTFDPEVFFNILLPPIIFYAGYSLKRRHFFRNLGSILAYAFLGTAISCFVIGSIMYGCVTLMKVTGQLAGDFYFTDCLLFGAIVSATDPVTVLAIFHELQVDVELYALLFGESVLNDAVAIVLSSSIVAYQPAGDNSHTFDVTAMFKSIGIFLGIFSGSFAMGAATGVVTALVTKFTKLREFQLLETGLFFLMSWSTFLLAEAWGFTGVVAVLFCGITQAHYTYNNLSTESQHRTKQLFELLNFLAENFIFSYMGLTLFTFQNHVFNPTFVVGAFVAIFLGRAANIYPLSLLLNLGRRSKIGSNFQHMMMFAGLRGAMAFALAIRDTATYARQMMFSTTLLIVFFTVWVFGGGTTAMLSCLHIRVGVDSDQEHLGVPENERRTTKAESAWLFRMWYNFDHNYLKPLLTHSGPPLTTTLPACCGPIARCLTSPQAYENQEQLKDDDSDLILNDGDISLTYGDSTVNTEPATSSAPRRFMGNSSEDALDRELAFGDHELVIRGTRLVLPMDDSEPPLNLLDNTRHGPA
# Sequence of UniProt Q9UP52 (Q9UP52 whole entry, looked up): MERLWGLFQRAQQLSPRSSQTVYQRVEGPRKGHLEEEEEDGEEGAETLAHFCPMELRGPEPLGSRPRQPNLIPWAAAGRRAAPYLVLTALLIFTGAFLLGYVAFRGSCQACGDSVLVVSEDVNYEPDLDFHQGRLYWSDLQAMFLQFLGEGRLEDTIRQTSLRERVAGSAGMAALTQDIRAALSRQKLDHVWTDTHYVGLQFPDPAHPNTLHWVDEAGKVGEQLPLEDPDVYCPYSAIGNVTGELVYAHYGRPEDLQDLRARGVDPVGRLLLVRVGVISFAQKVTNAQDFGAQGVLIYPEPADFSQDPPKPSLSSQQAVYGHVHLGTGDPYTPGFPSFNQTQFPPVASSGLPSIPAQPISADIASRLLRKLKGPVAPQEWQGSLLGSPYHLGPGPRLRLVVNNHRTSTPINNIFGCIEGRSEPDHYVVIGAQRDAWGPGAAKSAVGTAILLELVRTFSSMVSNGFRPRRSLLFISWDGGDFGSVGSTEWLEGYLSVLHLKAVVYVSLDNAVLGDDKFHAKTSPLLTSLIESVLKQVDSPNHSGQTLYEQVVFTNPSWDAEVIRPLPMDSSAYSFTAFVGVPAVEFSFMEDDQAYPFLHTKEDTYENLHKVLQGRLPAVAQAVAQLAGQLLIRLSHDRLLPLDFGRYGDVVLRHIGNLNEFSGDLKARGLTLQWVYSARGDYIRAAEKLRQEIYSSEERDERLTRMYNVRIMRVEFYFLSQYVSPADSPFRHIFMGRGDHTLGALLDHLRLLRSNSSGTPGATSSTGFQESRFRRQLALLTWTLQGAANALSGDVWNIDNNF
# Sequence of UniProt Q15582 (Q15582 whole entry, looked up): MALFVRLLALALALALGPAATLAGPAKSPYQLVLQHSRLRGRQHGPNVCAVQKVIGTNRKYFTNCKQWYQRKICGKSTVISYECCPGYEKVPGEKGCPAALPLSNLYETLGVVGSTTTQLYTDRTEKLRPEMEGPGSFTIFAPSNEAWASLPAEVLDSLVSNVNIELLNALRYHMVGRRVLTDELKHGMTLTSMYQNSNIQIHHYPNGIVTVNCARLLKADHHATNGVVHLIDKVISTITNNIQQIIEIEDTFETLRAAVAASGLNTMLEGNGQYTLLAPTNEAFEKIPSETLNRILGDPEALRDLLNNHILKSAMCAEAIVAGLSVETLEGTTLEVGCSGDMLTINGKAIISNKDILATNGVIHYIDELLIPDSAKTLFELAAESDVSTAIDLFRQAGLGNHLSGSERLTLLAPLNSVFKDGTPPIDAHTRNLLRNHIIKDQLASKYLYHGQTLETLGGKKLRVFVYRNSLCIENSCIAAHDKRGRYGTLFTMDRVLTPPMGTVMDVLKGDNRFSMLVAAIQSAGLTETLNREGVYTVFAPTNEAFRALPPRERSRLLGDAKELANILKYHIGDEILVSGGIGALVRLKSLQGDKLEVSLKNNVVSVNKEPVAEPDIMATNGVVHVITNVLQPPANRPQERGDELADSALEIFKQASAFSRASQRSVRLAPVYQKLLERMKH
# Sequence of UniProt Q15005 (Q15005 whole entry, looked up): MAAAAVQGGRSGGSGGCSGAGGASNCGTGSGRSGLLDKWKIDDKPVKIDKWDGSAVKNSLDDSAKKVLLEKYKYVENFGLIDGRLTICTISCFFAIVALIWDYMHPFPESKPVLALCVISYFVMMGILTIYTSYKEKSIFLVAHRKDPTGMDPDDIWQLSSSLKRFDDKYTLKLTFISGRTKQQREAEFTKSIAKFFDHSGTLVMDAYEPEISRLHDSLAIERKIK
row,Target,log2 fold change
1,TCERG1 (UniProt O14776),-0.153 (inactive)
2,SPCS2 (UniProt Q15005),-0.021 (inactive)
3,TK1 (UniProt K7ERV3),-0.116 (inactive)
4,SP3 (UniProt Q02447),-0.02 (inactive)
5,STARD3 (UniProt Q14849),-0.003 (inactive)
6,SRSF6 (UniProt Q13247),0.108 (inactive)
7,SPTBN1 (UniProt Q01082),0.009 (inactive)
8,SLC29A3 (UniProt Q9BZD2),0.142 (inactive)
9,SRSF11 (UniProt Q05519),0.037 (inactive)
10,SLC35B4 (UniProt Q969S0),-0.069 (inactive)
11,SLC27A2 (UniProt O14975),0.247 (inactive)
12,SPPL2B (UniProt Q8TCT7),0.029 (inactive)
13,SMPD4 isoform 4 (UniProt Q9NXE4),0.012 (inactive)
14,SLC9A6 isoform 2 (UniProt Q92581),-0.021 (inactive)
15,TGFBI (UniProt Q15582),-0.01 (inactive)
16,STXBP5 (UniProt Q5T5C0),-0.04 (inactive)
17,STOM (UniProt P27105),0.042 (inactive)

row,Target,log2 fold change
1,SRSF7 (UniProt Q16629),0.357 (inactive)
2,SLC38A9 (UniProt Q8NBW4),-0.044 (inactive)
3,TBRG4 (UniProt Q969Z0),-0.191 (inactive)
4,SMARCA4 (UniProt P51532),-0.067 (inactive)
5,TFR2 (UniProt Q9UP52),-0.035 (inactive)
6,TECR (UniProt Q9NZ01),-0.07 (inactive)
7,SRSF10 (UniProt O75494),0.304 (inactive)
8,TBC1D5 isoform 2 (UniProt Q92609),-0.076 (inactive)
9,SRP68 (UniProt Q9UHB9),0.096 (inactive)
10,SYMPK (UniProt Q92797),0.033 (inactive)
11,STEAP3 isoform 2 (UniProt Q658P3),-0.028 (inactive)
12,SLC25A4 (UniProt P12235),-0.025 (inactive)
13,TMBIM6 isoform 2 (UniProt P55061),-0.089 (inactive)
14,SMDT1 (UniProt Q9H4I9),-0.011 (inactive)
15,SLC35A1 (UniProt P78382),0.028 (inactive)
16,TIPRL (UniProt O75663),-0.06 (inactive)
